Where “and” joins values, the source holds several entries; their conditions need not be identical. Identical values can stand only once. Inconclusive results are not listed. Calls of active or inactive are those of the source. Unless noted, calls come from the whole dose curve; as a rule, active = well fitted curve in the direction sought with a large enough effect; inconclusive = small, poorly fitted or top-dose-only effect, or another doubt; inactive = no such curve, though single readings can be large; an effect the other way counts as inactive or inconclusive.
Columns and labels:
[1] = qHTS assay for small molecule antagonists of peroxisome proliferator-activated receptor delta signaling (AID 588535); conditions: HEK293T PPARd-UAS-bla, beta-lactamase FRET ratio, 18 h; 460 nm channel;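 note: cells co-treated with a PPAR-delta agonist as stimulator during compound exposure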
Method in brief: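 Titrations were run on PPAR-delta-UAS-bla HEK293T cells in charcoal/dextran-stripped serum, incubated 18 h at 37 C. CCF4 fluorescence (460/530 nm) after 2 h RT; Hill equation yields IC50 and maximal response.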

[2] = target: Vitamin D3 receptor (Homo sapiens) (UniProt P11473); experiment: qHTS assay for small molecule antagonists of vitamin D receptor signaling (AID 588541; calls by dose curve;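 note: receptor activated by calcitriol during compound treatment; % is set by controls: 0 for no effect and ±100 for the full control effect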); conditions: HEK293T VDR-UAS-bla, beta-lactamase ratio, antagonist mode; series mostly up to 76.7 µM
Chain of Vitamin D3 receptor (Homo sapiens) (P11473 whole entry, looked up): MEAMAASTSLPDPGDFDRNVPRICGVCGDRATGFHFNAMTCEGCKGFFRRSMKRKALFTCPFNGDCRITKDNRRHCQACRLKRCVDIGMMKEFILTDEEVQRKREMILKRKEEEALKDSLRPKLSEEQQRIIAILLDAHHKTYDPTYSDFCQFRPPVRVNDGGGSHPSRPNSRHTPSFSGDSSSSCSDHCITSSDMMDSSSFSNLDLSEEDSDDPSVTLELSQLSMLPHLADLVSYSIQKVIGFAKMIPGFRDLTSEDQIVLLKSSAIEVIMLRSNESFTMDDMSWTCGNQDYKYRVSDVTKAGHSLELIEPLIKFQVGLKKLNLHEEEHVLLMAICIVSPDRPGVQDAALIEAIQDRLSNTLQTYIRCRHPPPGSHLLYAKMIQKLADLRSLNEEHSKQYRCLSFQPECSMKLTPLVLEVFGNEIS
Method in brief: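 Antagonist-mode beta-lactamase reporter assay: HEK293T VDR-UAS-bla cells were exposed to titrated compound alongside 1-alpha,25-dihydroxyvitamin D3 at 3 nM final for 16 h. Values were normalized to the 50 nM agonist control and DMSO basal, with IC50 and efficacy from Hill equation fits.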

[3] = target: Vitamin D3 receptor (Homo sapiens) (UniProt P11473); experiment: qHTS assay for small molecule agonists of vitamin D receptor signaling (AID 588543; calls by dose curve;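 note: 0% = DMSO basal and 100% = reference agonist control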); conditions: HEK293T VDR-UAS-bla, beta-lactamase ratio, 16 h; series mostly up to 76.8 µM
Method in brief: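 Measured: β-lactamase reporter activity (CCF4, 405 nm excitation, 460/530 nm emission) in HEK293T VDR-UAS-bla cells after 16 h compound exposure at 37 °C. Normalization against 50 nM 1α,25-dihydroxyvitamin D3 and DMSO; Hill-fit EC50.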

[4] = qHTS assay for small molecule agonists of retinoid X receptor alpha signaling (AID 588544; calls by dose curve); conditions: HEK293T RXRa-UAS-bla, beta-lactamase reporter, 18 h; 530 nm emission
[5] = target: Retinoic acid receptor RXR-alpha (Homo sapiens) (UniProt P19793); experiment: as above; conditions: HEK293T RXRa-UAS-bla, beta-lactamase reporter, 18 h; series mostly up to 76.7 µM
Chain of Retinoic acid receptor RXR-alpha (Homo sapiens) (P19793 whole entry, looked up): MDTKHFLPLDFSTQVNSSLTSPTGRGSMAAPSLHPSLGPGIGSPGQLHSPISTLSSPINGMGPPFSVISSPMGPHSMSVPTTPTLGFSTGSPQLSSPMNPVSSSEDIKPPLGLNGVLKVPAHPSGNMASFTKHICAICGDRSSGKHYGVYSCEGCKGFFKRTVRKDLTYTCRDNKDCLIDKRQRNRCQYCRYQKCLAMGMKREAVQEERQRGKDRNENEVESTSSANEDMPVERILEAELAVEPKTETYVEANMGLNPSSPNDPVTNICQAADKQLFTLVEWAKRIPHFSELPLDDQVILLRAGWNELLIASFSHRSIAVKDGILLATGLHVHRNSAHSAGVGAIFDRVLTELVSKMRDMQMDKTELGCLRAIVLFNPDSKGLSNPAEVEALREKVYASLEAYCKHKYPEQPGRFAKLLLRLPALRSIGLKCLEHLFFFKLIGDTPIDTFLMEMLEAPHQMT

[6] = target: Thyroid hormone receptor beta (Homo sapiens) (UniProt P10828); experiment: qHTS assay for small molecule agonists of thyroid hormone receptor beta signaling (AID 588545; calls by dose curve;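 note: 0% = DMSO only and 100% = 10 nM T3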); conditions: TR-UAS-bla GripTite HEK 293, beta-lactamase ratio, agonist mode, 18 h, percent of T3 response, DMSO as zero; series mostly up to 76.7 µM
Chain of Thyroid hormone receptor beta (Homo sapiens) (P10828 whole entry, looked up): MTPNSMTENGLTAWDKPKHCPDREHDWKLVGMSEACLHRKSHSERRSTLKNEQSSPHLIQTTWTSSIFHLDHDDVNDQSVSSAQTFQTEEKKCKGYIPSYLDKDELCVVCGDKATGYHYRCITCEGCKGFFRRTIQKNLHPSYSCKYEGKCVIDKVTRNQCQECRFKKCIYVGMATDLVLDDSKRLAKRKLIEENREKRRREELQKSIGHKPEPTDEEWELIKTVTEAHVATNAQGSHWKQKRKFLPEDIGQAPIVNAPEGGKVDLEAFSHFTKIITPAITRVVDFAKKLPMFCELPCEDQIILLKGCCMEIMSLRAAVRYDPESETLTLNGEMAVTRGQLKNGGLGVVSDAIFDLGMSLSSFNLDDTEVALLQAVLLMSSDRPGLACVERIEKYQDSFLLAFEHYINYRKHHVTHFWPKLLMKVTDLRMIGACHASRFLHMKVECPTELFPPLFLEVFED
Method in brief: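 Beta-lactamase reporter activity under TR response element control is measured in HEK 293 cells after 18 hrs compound exposure. Signal is ratiometric CCF4 fluorescence, 460/530 nm.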

[7] = qHTS assay for small molecule antagonists of retinoid X receptor alpha signaling (AID 588546; active = well fitted inhibition curve with a large enough effect in the signal ratio, with a control signal flat, not every such curve was filed as active; the % refers to the signal ratio; note: potency is the fitted concentration of half-maximal effect;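 for max response: cells stimulated with 9-cis-retinoic acid as agonist; % is set by controls: 0 for no effect and ±100 for the full control effect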); conditions: HEK293T RXRa-UAS-bla, beta-lactamase ratio, antagonist mode; measured here: W530 green channel, cytotoxicity proxy
Method in brief: (§1)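 Beta-lactamase reporter inhibition, read as CCF4 fluorescence ratio (ex 405, em 460/530 nm) after 2 h at RT. HEK293T UAS-bla cells, 2500/well, were stimulated with 9-cis-RA at 500 or 100 nM final alongside test compound for 18 h at 37 C.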

[8] = target: Retinoic acid receptor RXR-alpha (Homo sapiens) (UniProt P19793); experiment: as above; conditions: HEK293T RXRa-UAS-bla, beta-lactamase ratio, antagonist mode
Method in brief: as §1

[9] = target: Voltage-gated inwardly rectifying potassium channel KCNH2 (Homo sapiens) (UniProt Q12809); experiment: qHTS Assay for Small Molecule Inhibitors of the Human hERG Channel Activity (AID 588834); conditions: U2OS BacMam hERG, FluxOR thallium flux fluorescence; series mostly up to 46.1 µM;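 note: top concentration of the series differs between compounds; % is set by controls: 0 for no effect and ±100 for the full control effect; lower thallium flux fluorescence means stronger hERG block; nearly all actives have a fitted effect of over 50% in size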
Chain of Voltage-gated inwardly rectifying potassium channel KCNH2 (Homo sapiens) (Q12809 whole entry, looked up): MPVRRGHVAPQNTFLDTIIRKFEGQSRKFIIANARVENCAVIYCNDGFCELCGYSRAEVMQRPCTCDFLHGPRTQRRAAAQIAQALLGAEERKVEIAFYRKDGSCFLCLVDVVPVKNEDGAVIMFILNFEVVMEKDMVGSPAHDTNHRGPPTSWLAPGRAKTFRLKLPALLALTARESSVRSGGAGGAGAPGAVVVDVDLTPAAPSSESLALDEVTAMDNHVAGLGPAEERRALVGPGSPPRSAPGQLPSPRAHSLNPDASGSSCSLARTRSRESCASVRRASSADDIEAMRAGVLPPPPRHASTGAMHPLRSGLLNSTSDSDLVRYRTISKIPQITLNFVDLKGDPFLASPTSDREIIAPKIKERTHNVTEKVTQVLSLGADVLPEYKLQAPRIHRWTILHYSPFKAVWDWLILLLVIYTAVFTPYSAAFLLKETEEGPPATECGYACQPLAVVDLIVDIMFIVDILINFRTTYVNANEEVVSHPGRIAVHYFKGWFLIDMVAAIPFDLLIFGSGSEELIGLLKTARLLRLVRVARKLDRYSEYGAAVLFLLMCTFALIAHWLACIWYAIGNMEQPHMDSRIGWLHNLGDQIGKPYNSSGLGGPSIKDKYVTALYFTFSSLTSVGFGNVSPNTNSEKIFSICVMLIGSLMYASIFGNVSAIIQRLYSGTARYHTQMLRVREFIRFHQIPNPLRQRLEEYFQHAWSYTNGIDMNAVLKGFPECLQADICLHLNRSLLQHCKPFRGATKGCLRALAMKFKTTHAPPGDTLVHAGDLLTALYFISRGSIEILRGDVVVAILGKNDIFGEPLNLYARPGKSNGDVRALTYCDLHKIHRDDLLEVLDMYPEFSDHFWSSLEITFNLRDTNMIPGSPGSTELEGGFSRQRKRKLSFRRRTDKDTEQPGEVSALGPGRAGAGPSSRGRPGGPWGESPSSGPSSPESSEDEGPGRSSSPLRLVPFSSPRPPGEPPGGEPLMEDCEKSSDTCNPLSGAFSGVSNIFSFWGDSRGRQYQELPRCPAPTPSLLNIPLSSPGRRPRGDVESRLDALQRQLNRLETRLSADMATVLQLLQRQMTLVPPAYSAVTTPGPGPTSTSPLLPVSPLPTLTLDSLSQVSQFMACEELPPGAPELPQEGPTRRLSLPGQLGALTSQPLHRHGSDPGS
Method in brief: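 Homogeneous FluxOR thallium flux assay using hERG-expressing U2OS cells (BacMam). Compound treatment about 10 minutes preceded stimulation; reduced fluorescence taken as channel block.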

[10] = S16 Schwann cell viability assay (CellTiter-Glo assay) (AID 624031); conditions: S16 rat Schwann cells viability, 24 h; series mostly up to 57.5 µM;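 note: native untransfected S16 rat Schwann cells; cellular ATP luminescence as a viability measure; plate controls were DMSO-treated cells for no effect and cell-free wells for full effect; nearly all actives have a fitted effect of over 70% in size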
Method in brief: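 Parental S16 cells, 24 h compound, 37 °C. ATP-luminescence viability; DMSO = 0% activity, empty wells as reference; curves classified by fit quality and efficacy.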

[11] = S16 Schwann cell PMP22 intronic element firefly luciferase assay (AID 624032); conditions: S16 rat Schwann cells, PMP22 element FLuc, 24 h; series mostly up to 57.5 µM;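 note: plate controls were DMSO for no effect and PTC124 positive control mean for full effect; nearly all actives have a fitted effect of over 30% in size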
Method in brief: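 Luciferase reporter of PMP22 intronic-element expression in stably transfected S16 rat Schwann cells, read by ONE-Glo luminescence after 24 h compound exposure at 37 C. Activity scaled between DMSO (0%) and positive-control PTC124; concentration-effect curves quality-classified.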

[12] = target: Glutaminase kidney isoform, mitochondrial (Homo sapiens) (UniProt O94925); experiment: qHTS for Inhibitors of Glutaminase (GLS): LOPAC Validation (AID 624146); conditions: glutaminase enzyme activity inhibition; series mostly up to 46.1 µM; note: nearly all actives have a fitted effect of over 60% in size; note: potency is the fitted concentration of half-maximal effect
Chain of Glutaminase kidney isoform, mitochondrial (Homo sapiens) (O94925 whole entry, looked up, canonical isoform): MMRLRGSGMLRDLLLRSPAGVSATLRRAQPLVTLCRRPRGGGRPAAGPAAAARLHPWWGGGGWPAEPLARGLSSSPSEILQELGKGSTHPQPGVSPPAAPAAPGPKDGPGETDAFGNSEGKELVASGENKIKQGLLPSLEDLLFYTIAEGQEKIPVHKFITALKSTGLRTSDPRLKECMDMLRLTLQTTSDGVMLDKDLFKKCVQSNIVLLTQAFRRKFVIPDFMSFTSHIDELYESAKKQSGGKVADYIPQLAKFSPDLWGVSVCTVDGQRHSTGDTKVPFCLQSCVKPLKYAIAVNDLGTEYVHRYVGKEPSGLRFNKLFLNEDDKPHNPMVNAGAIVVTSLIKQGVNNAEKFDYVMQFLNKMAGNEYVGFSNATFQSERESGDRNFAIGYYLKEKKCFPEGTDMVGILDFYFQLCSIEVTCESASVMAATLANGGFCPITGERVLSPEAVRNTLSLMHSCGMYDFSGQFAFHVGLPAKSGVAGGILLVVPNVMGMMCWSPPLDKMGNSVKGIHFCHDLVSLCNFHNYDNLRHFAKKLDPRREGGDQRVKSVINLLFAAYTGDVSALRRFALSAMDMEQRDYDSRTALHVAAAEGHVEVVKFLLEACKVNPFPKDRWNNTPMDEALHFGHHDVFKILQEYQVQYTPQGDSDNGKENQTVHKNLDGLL
Method in brief: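 Glutamate formation by hKGA was monitored fluorometrically using coupled glutamate oxidase, HRP and Amplex Red. Substrate was added as 1 mM L-glutamine solution; incubation was 30 min at RT after an initial read.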

[13] = qHTS of Trypanosoma Brucei Inhibitors: LOPAC Validation (AID 624147); conditions: purified enzyme assay, luminescence, 45 min; series mostly up to 57.5 µM; note: 0% is about no effect
Method in brief: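 Readout: single end-point luminescence (Kinase-Glo Plus, 10 min). Reaction conditions were TbPYK/substrate plus 130 uM ADP, 45 min at RT, pH 7.2 TEA buffer. No-enzyme wells served as controls, and data were normalized before concentration-response fitting.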

[14] = target: Glucagon-like peptide 1 receptor (Homo sapiens) (UniProt P43220); experiment: qHTS of GLP-1 Receptor Agonists: LOPAC Validation (AID 624148); conditions: GLP-1R agonist cell assay; series mostly up to 46.1 µM;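 note: luminescence from a luciferase reporter switched on by cAMP; 0% is about no effect; higher luminescence signal means agonism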
Chain of Glucagon-like peptide 1 receptor (Homo sapiens) (P43220 whole entry, looked up): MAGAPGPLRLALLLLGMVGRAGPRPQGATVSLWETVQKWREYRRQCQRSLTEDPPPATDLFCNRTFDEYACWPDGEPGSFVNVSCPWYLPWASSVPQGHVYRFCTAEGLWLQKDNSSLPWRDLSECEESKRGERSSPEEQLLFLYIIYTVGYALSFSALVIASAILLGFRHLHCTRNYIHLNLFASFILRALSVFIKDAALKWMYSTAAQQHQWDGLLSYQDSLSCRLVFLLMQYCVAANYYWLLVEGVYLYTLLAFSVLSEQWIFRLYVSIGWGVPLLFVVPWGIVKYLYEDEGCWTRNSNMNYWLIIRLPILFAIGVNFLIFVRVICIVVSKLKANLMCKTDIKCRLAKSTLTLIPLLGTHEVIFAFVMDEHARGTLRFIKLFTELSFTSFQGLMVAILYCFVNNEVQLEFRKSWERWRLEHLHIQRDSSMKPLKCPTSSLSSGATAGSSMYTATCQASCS
Method in brief: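 Agonism scored as increased luciferase luminescence driven by cAMP in HEK293 clones carrying GLP-1R. Cells settled 12 hours, received compound for 4-6 hr at 37 deg C, 5% CO2, and were read after 12 min detection reagent at RT.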

[15] = target: Peroxisome proliferator-activated receptor gamma (Homo sapiens) (UniProt P37231); experiment: qHTS assay for small molecule antagonists of peroxisome proliferator-activated receptor gamma signaling (AID 588537; active = well fitted inhibition curve with a large enough effect in the signal ratio, with a control signal flat, not every such curve was filed as active; the % refers to the signal ratio; note: potency is the fitted concentration of half-maximal effect); conditions: HEK293 PPARg-UAS-bla, beta-lactamase ratio, antagonist mode; series mostly up to 76.8 µM
Chain of Peroxisome proliferator-activated receptor gamma (Homo sapiens) (P37231 whole entry, looked up): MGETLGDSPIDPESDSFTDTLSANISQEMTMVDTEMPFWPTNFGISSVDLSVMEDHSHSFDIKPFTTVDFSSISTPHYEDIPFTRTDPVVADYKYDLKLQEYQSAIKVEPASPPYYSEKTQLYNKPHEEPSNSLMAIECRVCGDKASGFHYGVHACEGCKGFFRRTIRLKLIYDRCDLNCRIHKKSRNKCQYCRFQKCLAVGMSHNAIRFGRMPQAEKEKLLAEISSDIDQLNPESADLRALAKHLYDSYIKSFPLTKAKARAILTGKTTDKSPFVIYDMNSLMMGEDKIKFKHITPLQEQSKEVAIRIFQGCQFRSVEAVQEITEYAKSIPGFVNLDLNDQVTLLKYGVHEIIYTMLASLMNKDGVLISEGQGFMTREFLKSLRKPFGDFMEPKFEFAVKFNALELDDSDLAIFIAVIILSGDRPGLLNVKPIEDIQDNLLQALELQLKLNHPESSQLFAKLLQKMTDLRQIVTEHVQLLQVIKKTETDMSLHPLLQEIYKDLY
Method in brief: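 Antagonist-mode β-lactamase reporter screen run as a titration series. HEK293 PPARγ-UAS-bla cells are stimulated with rosiglitazone (50 nM final) for 16 h, then CCF4 is read at 460/530 nm. Data are scaled between DMSO and rosiglitazone and fitted to the Hill equation.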

[16] = target: Luciferin 4-monooxygenase (Photinus pyralis) (UniProt P08659); experiment: Biochemical firefly luciferase enzyme assay for NPC (AID 624030);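 note: purified P. pyralis luciferase at 10 nM with luciferin and ATP substrate; 0% = DMSO and -100% = full luciferase inhibition by PTC124 control; nearly all actives have a fitted effect of over 70% in size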; conditions: purified P. pyralis luciferase, luminescence, 5 min; series mostly up to 58.6 µM
Chain of Luciferin 4-monooxygenase (Photinus pyralis) (P08659 whole entry, looked up): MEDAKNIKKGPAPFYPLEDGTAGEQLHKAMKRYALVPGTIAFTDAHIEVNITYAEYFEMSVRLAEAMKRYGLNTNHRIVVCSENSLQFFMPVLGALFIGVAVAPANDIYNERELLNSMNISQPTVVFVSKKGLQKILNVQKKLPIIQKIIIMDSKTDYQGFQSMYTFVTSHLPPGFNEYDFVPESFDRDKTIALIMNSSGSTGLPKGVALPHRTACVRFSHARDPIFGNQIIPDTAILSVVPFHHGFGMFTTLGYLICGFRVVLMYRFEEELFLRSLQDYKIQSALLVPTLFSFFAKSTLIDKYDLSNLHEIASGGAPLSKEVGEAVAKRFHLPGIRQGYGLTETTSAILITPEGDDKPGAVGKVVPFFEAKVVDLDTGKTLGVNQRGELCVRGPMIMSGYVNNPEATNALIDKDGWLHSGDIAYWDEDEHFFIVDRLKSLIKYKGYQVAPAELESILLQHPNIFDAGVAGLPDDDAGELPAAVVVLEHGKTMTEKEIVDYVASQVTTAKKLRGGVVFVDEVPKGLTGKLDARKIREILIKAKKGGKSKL
Method in brief: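 Direct inhibition of firefly luciferase enzyme (10 nM final, 50 mM Tris Acetate) assessed by luminescence within 5 minutes. Percent activity scaled between DMSO and PTC124 positive control, with concentration-effect curves classified by fit quality and response.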

[17] = target: Peroxisome proliferator-activated receptor gamma (Homo sapiens) (UniProt P37231); experiment: qHTS assay for small molecule agonists of peroxisome proliferator-activated receptor gamma signaling (AID 588536; active = well fitted curve in the direction sought with a large enough effect in the signal ratio, with a control signal flat, not every such curve was filed as active; the % refers to the signal ratio;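 note: 0% = DMSO basal wells and 100% = rosiglitazone at 2 µM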); conditions: HEK293 PPARg-UAS-bla, beta-lactamase ratio, 16 h, percent of rosiglitazone response, DMSO as zero; series mostly up to 76.7 µM
Method in brief: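 Using GeneBLAzer HEK293 cells, response was quantified by CCF4 fluorescence and normalized between basal DMSO (0%) and rosiglitazone 2 uM (100%); curves yielded half-maximal stimulation concentration and efficacy.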

[18] = target: Thyroid hormone receptor beta (Homo sapiens) (UniProt P10828); experiment: qHTS assay for small molecule antagonists of thyroid hormone receptor beta signaling (AID 588547; active = well fitted inhibition curve with a large enough effect in the signal ratio, with a control signal flat, not every such curve was filed as active; the % refers to the signal ratio;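 note: cells stimulated with 0.4 nM T3 agonist during compound exposure; % is set by controls: 0 for no effect and ±100 for the full control effect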); conditions: TR-UAS-bla HEK293, beta-lactamase ratio, antagonist mode, 18 h
Method in brief: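 Inhibition of T3-driven (0.4nM final) beta-lactamase reporter activity was measured over 0.59 nM to 92 uM compound after 18 h at 37 C. The cells were GripTite HEK293 TR-UAS-bla in charcoal/dextran-stripped serum, with CCF4 ratio read-out and IC50 from Hill fits.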

[19] = S16 Schwann cell PMP22 intronic element beta-lactamase assay (AID 624044; calls by dose curve;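 note: 0% = DMSO and -100% = potassium clavulanate positive control; nearly all actives have a fitted effect of over 15% in size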); conditions: S16 rat Schwann cells, PMP22 element beta-lactamase FRET, 24 h; series mostly up to 38.3 µM
Method in brief: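 Beta-lactamase reporter under a PMP22 intronic regulatory element in stable S16 rat Schwann cells; 24 h compound exposure. 460 nm blue signal normalized between DMSO (0%) and potassium clavulanate, with 535 nm FRET tracking viability; curves classed by r2 and response.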

Nc1ccncc1
-5.09%: max response [7]
-10.7%: max response [4]
-23%: max response [1]
inactive: outcome [2] | outcome [3] | Potency [5] | outcome [6] | max response [8] -7.1% | Potency [9] | Potency [10] | Potency [11] | Potency [12] | outcome [13] | outcome [14]

C=CCN1CC[C@]23c4c5ccc(O)c4O[C@H]2C(=O)CC[C@@]3(O)[C@H]1C5
inactive: Potency [9]

O=C1CC[C@@]2(O)[C@H]3Cc4ccc(O)c5c4[C@@]2(CCN3CC2CC2)[C@H]1O5
inactive: Potency [9]

CN(C)[C@@H]1C(=O)C(C(N)=O)=C(O)[C@@]2(O)C(=O)C3=C(O)c4c(O)cccc4[C@@](C)(O)[C@H]3C[C@@H]12
inactive: Potency [9]

CC(C)[N+](C)(CCOC(=O)C1c2ccccc2Oc2ccccc21)C(C)C
inactive: Potency [9]

C=C(C)[C@H]1Cc2c(ccc3c2O[C@@H]2COc4cc(OC)c(OC)cc4[C@@H]2C3=O)O1
active: Potency [15] 44.7 µM | Potency [8] 20 µM | Potency [12] 11.2 µM
inactive: outcome [6] | Potency [9] | Potency [16] | Potency [10] | outcome [13] | outcome [14]
12.4%: max response [7]

O=c1[nH]c2ccccc2n1C1CCN(CCCC(c2ccc(F)cc2)c2ccc(F)cc2)CC1
active: Potency [8] 17.8 µM
-25.7%: max response [7]
inactive: Potency [16] | Potency [12] | outcome [13] | outcome [14]

CCCC(C)(COC(N)=O)COC(=O)NC(C)C (configuration not stated)
-3.14% and 6.33%: max response [4]
3.28% and 3.87%: max response [7]
inactive: outcome [17] | Potency [15] | outcome [2] | outcome [3] | Potency [5] | outcome [6] | max response [8] 1.9% and -6.86% | activity change % (negative = inhibition) [18] 4.32% and -7.39% | Potency [9] | Potency [16] | Potency [10] | Potency [11] | Potency [12] | outcome [13] | outcome [14]

CC(C)(C)CC(C)(C)c1ccc(O)cc1
-53.5%: max response [4]
inactive: outcome [2] | outcome [3] | Potency [5] | Potency [9] | Potency [16] | Potency [10] | Potency [11] | Potency [19]
-1.27%: max response [1]

C[C@]12CCC(=O)C(O)=C1CC[C@@H]1[C@@H]2CC[C@]2(C)C(=O)CC[C@@H]12
21.6%: max response [4]
17.4%: max response [7]
inactive: outcome [17] | Potency [15] | outcome [2] | outcome [3] | Potency [5] | max response [8] 13.8% | activity change % (negative = inhibition) [18] 9.32% | outcome [13]

C=C1C[C@@H]2[C@H](CC[C@]3(C)C(=O)CC[C@@H]23)[C@@]2(C)C=CC(=O)C=C12
inactive: Potency [9]
